Records with an inconclusive call do not appear. Calls of active or inactive are those of the source. How the source made its calls, unless noted: active means hit-call score of the fitted dose curve at least 0.9, where 1 is the maximum; inconclusive means response in the unintended direction; inactive means score below 0.9.
Key:
[1] = ATG_TAL_CIS: Attagene CIS-FACTORIAL HepG2 Assay for human TAL Basal Promoter (AID 2282966; active means hit-call score of the fitted dose curve at least 0.9, where 1 is the maximum; inactive means score below 0.9;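 further: background control endpoint measuring basal TAL promoter reporter mRNA not a specific factor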); conditions: HepG2 Attagene cis-factorial TAL promoter reporter; actives raise or lower the signal
Procedure, shortened: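 Background-control endpoint: basal TAL promoter reporter transcripts in transiently transfected HepG2, measured 24 h after dosing. Read-out by RT-PCR with fluorescent primer extension and capillary electrophoresis; gain or loss of signal fitted relative to DMSO.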

[2] = ATG_TGFb_CIS: Attagene CIS-FACTORIAL HepG2 Assay for human Transforming Growth Factor (TGF) (AID 2282967; active means hit-call score of the fitted dose curve at least 0.9, where 1 is the maximum; inactive means score below 0.9); conditions: HepG2 Attagene CIS TGFb reporter, mRNA transcription; actives raise or lower the signal
Procedure, shortened: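 Bidirectional fitting relative to DMSO gave the endpoint. Underlying data: reporter mRNA from HepG2 cells carrying transiently transfected cis-regulated reporter constructs, harvested 24 h after dosing and analyzed by RT-PCR and capillary electrophoresis.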

[3] = ATG_VDRE_CIS: Attagene CIS-FACTORIAL HepG2 Assay for human Vitamin D Receptor Element (VDRE) (AID 2282968; active means hit-call score of the fitted dose curve at least 0.9, where 1 is the maximum; inactive means score below 0.9); conditions: HepG2 VDRE cis-reporter transcription, actives raise or lower the signal
Procedure, shortened: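 Measures endogenous factor activity through cis-element-driven reporter transcripts in transiently transfected HepG2. Cells are treated 24 h; reporter mRNA is quantified by RT-PCR and capillary electrophoresis; fitting is bidirectional.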

[4] = target: Nuclear receptor subfamily 1 group I member 3 (Homo sapiens) (UniProt Q14994); assay: ATG_CAR_TRANS: Attagene TRANS-FACTORIAL HepG2 Assay for human Constitutive Androstane Receptor (CAR) (AID 2282969); conditions: HepG2 Attagene TRANS-FACTORIAL CAR reporter;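 further: activators raise reporter mRNA above DMSO so AC50 marks induction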
Procedure, shortened: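 Signal is reporter mRNA induction relative to DMSO, measured 24 h after dosing by RT-PCR with fluorescent primer extension and capillary electrophoresis. Human HepG2 liver cells carried transiently transfected chimeric NR-Gal4/GAL4-UAS reporter constructs.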

[5] = target: Steroid hormone receptor ERR1 (Homo sapiens) (UniProt P11474); assay: ATG_ERRa_TRANS: Attagene TRANS-FACTORIAL HepG2 Assay for human Estrogen-Related Receptor alpha (ERRa) (AID 2282971); conditions: HepG2 Attagene TRANS reporter, ERRa transactivation
Procedure, shortened: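 Reporter transcripts from ERRa-Gal4 chimera activity measured in transiently transfected human HepG2 cells 24 hours after dosing, using RT-PCR with 6-FAM primer extension, HpaI digestion and capillary electrophoresis; DMSO is baseline.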

[6] = target: X-box-binding protein 1 (Homo sapiens) (UniProt P17861); assay: ATG_Xbp1_CIS: Attagene CIS-FACTORIAL HepG2 Assay for human X-box Binding Protein 1 (XBP1) (AID 2282972; active means hit-call score of the fitted dose curve at least 0.9, where 1 is the maximum; inactive means score below 0.9); conditions: HepG2 XBP1 cis-element reporter, Attagene multiplex; actives raise or lower the signal
Procedure, shortened: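 Reporter transcripts were quantified by RT-PCR with fluorescent primer extension and capillary electrophoresis after 24 h chemical exposure. Cells: transiently transfected HepG2 carrying cis-regulated reporter constructs; data fitted bidirectionally relative to DMSO.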

[7] = ATG_M_19_TRANS: Attagene TRANS-FACTORIAL HepG2 Assay for M19 Transcription Factor (Internal Marker) (AID 2282974); conditions: HepG2 Attagene TRANS-FACTORIAL M19 internal marker reporter
Procedure, shortened: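 Reporter mRNA induction was measured in transfected HepG2 cells 24 h after dosing. Endpoint fitted upward relative to DMSO and serves as a background control within the multiplexed TRANS panel.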

[8] = ATG_GAL4_TRANS: Attagene TRANS-FACTORIAL HepG2 Assay for GAL4 (Internal Marker) (AID 2282976); conditions: HepG2 Attagene TRANS GAL4 internal marker reporter
Procedure, shortened: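 In transfected human HepG2 liver cells dosed 24 h, GAL4 reporter mRNA serves as a baseline marker. Detection by RT-PCR with fluorescent capillary electrophoresis, activity fitted upward relative to DMSO.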

[9] = target: Estrogen-related receptor gamma (Homo sapiens) (UniProt P62508); assay: ATG_ERRg_TRANS: Attagene TRANS-FACTORIAL HepG2 Assay for human Estrogen-Related Receptor gamma (ERRg) (AID 2282977); conditions: HepG2 Attagene TRANS reporter, ERRg transactivation;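 further: hits increase reporter signal over DMSO so potencies reflect activators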
Procedure, shortened: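 Readout: fluorescent reporter-mRNA fragments resolved by capillary electrophoresis after RT-PCR and HpaI cut. Cells: transiently transfected HepG2 carrying GAL4-UAS reporters driven by exogenous NR-Gal4 chimeras, dosed 24 h. Activity fitted upward relative to DMSO baseline.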

[10] = target: Glucocorticoid receptor (Homo sapiens) (UniProt P04150); assay: ATG_GR_TRANS: Attagene TRANS-FACTORIAL HepG2 Assay for human Glucocorticoid Receptor (GR) (AID 2282978); conditions: HepG2 Attagene TRANS GR reporter, mRNA transcription;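 further: activators score as hits since higher reporter transcript over DMSO is fitted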
Procedure, shortened: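 Reporter transcript levels, detected by fluorescence after RT-PCR and capillary electrophoresis, served as the endpoint. HepG2 cells bearing transfected GAL4-UAS reporters responsive to NR-GAL4 chimeras were incubated with compound 24 h; DMSO defined baseline.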

[11] = target: Oxysterols receptor LXR-alpha (Homo sapiens) (UniProt Q13133); assay: ATG_LXRa_TRANS: Attagene TRANS-FACTORIAL HepG2 Assay for human Liver X Receptor alpha (LXRa) (AID 2282980); conditions: HepG2 Attagene TRANS reporter, LXRa transactivation
Procedure, shortened: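 Chemical-induced reporter mRNA measured by RT-PCR with fluorescent labelling and capillary electrophoresis after 24 h dosing of transiently transfected HepG2 cells expressing exogenous NR-Gal4 chimeras; increases scored against DMSO baseline.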

[12] = target: Oxysterols receptor LXR-beta (Homo sapiens) (UniProt P55055); assay: ATG_LXRb_TRANS: Attagene TRANS-FACTORIAL HepG2 Assay for human Liver X Receptor beta (LXRb) (AID 2282981); conditions: HepG2 Attagene TRANS GAL4-LXRb reporter, mRNA
Procedure, shortened: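 After 24 h of chemical treatment, transfected HepG2 cells yield total RNA; reporter cDNA is PCR-amplified, FAM-labelled, HpaI-cut and run on capillary electrophoresis. Signal reflects chimeric LXRb-Gal4 activity on GAL4-UAS reporters.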

[13] = ATG_M_06_TRANS: Attagene TRANS-FACTORIAL HepG2 Assay for M06 Transcription Factor (Internal Marker) (AID 2282983); conditions: HepG2 Attagene TRANS M06 internal marker reporter
Procedure, shortened: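 Background-control reporter readout: after 24 h chemical exposure of transiently transfected HepG2 (GAL4-UAS reporter units), mRNA quantified by RT-PCR with fluorescent labeling and capillary electrophoresis. Gain-of-signal fitting against DMSO baseline.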

[14] = ATG_M_32_TRANS: Attagene TRANS-FACTORIAL HepG2 Assay for M32 Transcription Factor (Internal Marker) (AID 2282984); conditions: HepG2 Attagene TRANS M32 internal marker reporter
Procedure, shortened: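 Cell-based TRANS-format assay in HepG2: exogenous chimeric GAL4 reporter units transiently expressed, compounds applied 24 h. Reporter mRNA detected by RT-PCR plus capillary electrophoresis; this readout is an internal background marker.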

[15] = target: Transcriptional activator Myb (Homo sapiens) (UniProt P10242); assay: ATG_Myb_CIS: Attagene CIS-FACTORIAL HepG2 Assay for human Myeloblastosis (Myb) Proto-Oncogene Transcription Factor (AID 2282986; active means hit-call score of the fitted dose curve at least 0.9, where 1 is the maximum; inactive means score below 0.9); conditions: HepG2 Attagene CIS-FACTORIAL Myb reporter transcription; actives raise or lower the signal
Procedure, shortened: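 Transiently transfected HepG2 cells, treated 24 h. Reporter mRNA quantified by RT-PCR/capillary electrophoresis; bidirectional fit relative to DMSO.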

[16] = target: Nuclear respiratory factor 1 (Homo sapiens) (UniProt Q16656); assay: ATG_NRF1_CIS: Attagene CIS-FACTORIAL HepG2 Assay for human Nuclear Respiratory Factor 1 (NRF1) Orphan Gene (AID 2282987; active means hit-call score of the fitted dose curve at least 0.9, where 1 is the maximum; inactive means score below 0.9); conditions: HepG2 NRF1 cis-element reporter, Attagene multiplex; actives raise or lower the signal
Procedure, shortened: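 Cells (HepG2, transient MRTU transfection) are exposed to compound for 24 h, then RNA isolated and reporter mRNA amplified and fluorescently labelled. Fragments are separated by capillary electrophoresis; signal change is fitted bidirectionally relative to DMSO.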

[17] = target: Nuclear receptor subfamily 4 group A member 2 (Homo sapiens) (UniProt P43354); assay: ATG_NURR1_TRANS: Attagene TRANS-FACTORIAL HepG2 Assay for human Nuclear Receptor Related Protein 1 (NURR1) (AID 2282985); conditions: HepG2 Attagene TRANS reporter, mRNA readout
Procedure, shortened: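 Measures transcriptional activation by an exogenous NR-Gal4 chimera in transfected HepG2 liver cells. After 24 h, reporter RNA is reverse-transcribed, amplified and resolved by capillary electrophoresis; DMSO defines baseline.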

[18] = target: Bile acid receptor (Homo sapiens) (UniProt Q96RI1); assay: ATG_FXR_TRANS: Attagene TRANS-FACTORIAL HepG2 Assay for Farnesoid X Receptor (FXR) (AID 2282979); conditions: HepG2 Attagene TRANS FXR-GAL4 reporter transcription;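 further: hits raise reporter mRNA above DMSO so AC50 marks FXR activation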
Procedure, shortened: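 Reporter transcripts from transfected HepG2 cells were measured 24 h after dosing, using RT-PCR with capillary electrophoresis of 6-FAM-labelled fragments. The read-out reflects activity of exogenous FXR-Gal4 chimera on GAL4-UAS units, with induction relative to DMSO.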

[19] = target: Hepatocyte nuclear factor 4-alpha (Homo sapiens) (UniProt P41235); assay: ATG_HNF4a_TRANS: Attagene TRANS-FACTORIAL HepG2 Assay for human Hepatocyte Nuclear Factor 4 alpha (HNF4a) (AID 2282982); conditions: HepG2 HNF4a transactivation reporter, mRNA readout
Procedure, shortened: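 Multiplexed reporter assay: transfected HepG2, 24 h exposure, total RNA → oligo(dT) RT → PCR → 6-FAM extension → HpaI digest → CE fluorescence. DMSO = negative control.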

[20] = target: Estrogen receptor (Homo sapiens) (UniProt P03372); assay: ATG_ERa_TRANS: Attagene TRANS-FACTORIAL HepG2 Assay for human Estrogen Receptor alpha (ERa) (AID 2282970); conditions: HepG2 Attagene TRANS ERa GAL4 reporter, mRNA
Procedure, shortened: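 Reporter transcripts were measured 24 h after dosing by RT-PCR with fluorescent primer extension and capillary electrophoresis. The system is transiently transfected HepG2 expressing exogenous NR-Gal4 chimeras driving GAL4-UAS reporters; DMSO is the baseline.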

Measured: AC50

Estrogen-related receptor gamma (Homo sapiens), sequence (P62508 whole entry, looked up, the tested form may be a part): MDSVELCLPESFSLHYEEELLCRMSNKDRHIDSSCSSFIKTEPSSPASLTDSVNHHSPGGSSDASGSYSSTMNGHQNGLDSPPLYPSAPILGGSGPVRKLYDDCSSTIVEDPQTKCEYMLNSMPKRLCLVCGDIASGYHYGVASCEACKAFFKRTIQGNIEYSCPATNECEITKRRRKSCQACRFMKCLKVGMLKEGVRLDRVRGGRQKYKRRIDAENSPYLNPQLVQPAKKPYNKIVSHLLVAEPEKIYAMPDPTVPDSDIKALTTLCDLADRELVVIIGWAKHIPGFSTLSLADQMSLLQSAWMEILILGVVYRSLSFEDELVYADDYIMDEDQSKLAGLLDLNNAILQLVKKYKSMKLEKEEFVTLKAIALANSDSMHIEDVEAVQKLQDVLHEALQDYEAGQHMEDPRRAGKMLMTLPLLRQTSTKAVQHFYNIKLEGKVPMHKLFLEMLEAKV
Nuclear receptor subfamily 4 group A member 2 (Homo sapiens), sequence (P43354 whole entry, looked up, the tested form may be a part): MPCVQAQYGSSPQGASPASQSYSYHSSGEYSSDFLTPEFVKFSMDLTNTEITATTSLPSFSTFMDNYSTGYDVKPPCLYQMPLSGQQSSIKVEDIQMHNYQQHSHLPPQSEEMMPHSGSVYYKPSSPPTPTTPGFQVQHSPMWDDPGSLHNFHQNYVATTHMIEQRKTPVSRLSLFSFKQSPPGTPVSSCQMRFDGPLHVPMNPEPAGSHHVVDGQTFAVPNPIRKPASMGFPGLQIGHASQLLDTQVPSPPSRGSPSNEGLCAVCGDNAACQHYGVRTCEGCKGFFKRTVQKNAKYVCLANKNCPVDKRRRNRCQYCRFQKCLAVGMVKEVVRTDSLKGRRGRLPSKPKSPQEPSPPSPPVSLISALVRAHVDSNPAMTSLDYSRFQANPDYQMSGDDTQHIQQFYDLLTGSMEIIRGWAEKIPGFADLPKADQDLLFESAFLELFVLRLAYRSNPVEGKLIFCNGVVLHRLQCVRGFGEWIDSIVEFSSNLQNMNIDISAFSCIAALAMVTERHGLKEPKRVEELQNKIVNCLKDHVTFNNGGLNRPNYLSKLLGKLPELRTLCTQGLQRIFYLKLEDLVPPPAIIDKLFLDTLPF
Transcriptional activator Myb (Homo sapiens), sequence (P10242 whole entry, looked up): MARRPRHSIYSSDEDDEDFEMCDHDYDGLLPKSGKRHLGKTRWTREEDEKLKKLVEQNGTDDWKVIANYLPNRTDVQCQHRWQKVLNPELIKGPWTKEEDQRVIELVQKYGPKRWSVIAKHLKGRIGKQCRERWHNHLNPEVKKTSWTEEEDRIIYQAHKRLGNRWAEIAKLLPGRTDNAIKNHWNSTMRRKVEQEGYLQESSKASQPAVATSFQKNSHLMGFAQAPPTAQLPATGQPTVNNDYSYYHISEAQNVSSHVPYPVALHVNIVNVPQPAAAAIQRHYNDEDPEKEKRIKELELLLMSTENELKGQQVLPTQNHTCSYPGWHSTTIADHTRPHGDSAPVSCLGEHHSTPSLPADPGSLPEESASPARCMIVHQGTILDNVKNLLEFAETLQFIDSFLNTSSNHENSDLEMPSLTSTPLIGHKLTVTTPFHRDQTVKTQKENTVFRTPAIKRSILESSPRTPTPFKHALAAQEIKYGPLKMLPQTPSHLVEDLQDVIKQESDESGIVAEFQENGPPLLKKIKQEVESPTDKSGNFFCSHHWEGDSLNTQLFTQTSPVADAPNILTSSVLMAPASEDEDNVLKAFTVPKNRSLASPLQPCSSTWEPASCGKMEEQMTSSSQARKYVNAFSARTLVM
Hepatocyte nuclear factor 4-alpha (Homo sapiens), sequence (P41235 whole entry, looked up): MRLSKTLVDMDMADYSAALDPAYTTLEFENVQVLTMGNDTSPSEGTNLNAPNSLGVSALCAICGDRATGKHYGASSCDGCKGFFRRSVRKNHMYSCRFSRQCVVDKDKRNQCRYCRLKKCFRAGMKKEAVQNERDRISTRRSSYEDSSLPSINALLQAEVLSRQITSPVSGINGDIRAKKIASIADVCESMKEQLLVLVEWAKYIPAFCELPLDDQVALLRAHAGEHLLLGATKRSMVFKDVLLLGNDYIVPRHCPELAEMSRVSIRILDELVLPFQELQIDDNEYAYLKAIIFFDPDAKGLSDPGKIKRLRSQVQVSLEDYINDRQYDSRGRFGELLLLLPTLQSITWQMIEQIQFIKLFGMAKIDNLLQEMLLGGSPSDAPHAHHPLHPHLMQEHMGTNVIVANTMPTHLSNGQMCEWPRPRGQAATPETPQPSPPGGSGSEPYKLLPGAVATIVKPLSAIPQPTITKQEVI
X-box-binding protein 1 (Homo sapiens), sequence (P17861 whole entry, looked up): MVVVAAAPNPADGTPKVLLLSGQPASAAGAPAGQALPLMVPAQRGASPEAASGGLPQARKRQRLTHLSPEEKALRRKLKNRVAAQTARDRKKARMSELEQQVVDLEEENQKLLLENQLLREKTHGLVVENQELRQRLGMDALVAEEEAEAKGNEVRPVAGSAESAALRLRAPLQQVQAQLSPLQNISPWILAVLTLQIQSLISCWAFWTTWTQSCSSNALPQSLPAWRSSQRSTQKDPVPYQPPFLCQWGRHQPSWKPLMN
Oxysterols receptor LXR-alpha (Homo sapiens), sequence (Q13133 whole entry, looked up, the tested form may be a part): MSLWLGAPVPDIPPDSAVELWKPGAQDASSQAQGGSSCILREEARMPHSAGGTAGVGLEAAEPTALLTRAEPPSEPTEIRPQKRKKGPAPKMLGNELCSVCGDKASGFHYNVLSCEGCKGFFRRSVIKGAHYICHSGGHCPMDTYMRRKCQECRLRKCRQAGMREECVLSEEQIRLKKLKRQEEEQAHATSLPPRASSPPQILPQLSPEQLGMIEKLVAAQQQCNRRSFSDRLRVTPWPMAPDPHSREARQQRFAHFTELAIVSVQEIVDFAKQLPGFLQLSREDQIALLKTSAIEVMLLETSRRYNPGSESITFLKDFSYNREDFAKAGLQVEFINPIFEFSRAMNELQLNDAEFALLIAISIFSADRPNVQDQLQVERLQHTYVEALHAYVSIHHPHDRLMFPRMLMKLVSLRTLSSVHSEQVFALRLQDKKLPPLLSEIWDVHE
Nuclear receptor subfamily 1 group I member 3 (Homo sapiens), sequence (Q14994 whole entry, looked up, the tested form may be a part): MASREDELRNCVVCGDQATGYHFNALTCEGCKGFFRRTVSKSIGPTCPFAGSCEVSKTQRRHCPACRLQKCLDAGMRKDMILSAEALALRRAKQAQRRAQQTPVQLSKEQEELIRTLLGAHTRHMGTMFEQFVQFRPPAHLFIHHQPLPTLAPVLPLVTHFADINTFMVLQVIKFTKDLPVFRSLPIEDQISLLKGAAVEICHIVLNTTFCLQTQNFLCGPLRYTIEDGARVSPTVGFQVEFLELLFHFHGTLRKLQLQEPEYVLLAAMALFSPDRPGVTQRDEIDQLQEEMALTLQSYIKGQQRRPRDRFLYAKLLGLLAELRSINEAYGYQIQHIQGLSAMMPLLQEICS
Oxysterols receptor LXR-beta (Homo sapiens), sequence (P55055 whole entry, looked up, the tested form may be a part): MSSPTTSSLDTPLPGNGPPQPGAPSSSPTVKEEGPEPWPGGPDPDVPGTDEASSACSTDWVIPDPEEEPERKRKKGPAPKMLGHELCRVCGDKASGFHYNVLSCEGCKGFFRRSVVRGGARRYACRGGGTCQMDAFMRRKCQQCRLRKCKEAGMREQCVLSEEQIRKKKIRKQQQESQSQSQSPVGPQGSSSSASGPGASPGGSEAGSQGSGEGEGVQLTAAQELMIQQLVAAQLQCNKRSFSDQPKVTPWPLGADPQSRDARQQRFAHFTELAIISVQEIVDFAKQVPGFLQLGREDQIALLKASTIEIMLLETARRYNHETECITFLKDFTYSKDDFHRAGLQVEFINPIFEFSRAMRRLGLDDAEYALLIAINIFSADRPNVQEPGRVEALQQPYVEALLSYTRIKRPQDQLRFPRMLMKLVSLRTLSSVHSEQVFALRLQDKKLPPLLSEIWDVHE
Nuclear respiratory factor 1 (Homo sapiens), sequence (Q16656 whole entry, looked up, the tested form may be a part): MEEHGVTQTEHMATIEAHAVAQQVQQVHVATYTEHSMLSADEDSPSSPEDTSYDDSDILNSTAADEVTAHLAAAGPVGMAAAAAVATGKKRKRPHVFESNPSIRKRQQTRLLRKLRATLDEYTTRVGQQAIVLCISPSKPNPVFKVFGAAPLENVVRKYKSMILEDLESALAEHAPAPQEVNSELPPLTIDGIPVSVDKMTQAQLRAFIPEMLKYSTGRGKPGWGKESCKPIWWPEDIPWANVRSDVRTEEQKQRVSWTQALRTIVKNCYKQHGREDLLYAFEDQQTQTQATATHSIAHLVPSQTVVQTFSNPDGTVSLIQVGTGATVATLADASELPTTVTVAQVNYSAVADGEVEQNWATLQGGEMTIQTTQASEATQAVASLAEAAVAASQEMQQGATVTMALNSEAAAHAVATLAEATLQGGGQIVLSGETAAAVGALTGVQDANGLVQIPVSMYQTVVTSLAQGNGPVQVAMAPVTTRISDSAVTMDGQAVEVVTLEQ
Steroid hormone receptor ERR1 (Homo sapiens), sequence (P11474 whole entry, looked up, the tested form may be a part): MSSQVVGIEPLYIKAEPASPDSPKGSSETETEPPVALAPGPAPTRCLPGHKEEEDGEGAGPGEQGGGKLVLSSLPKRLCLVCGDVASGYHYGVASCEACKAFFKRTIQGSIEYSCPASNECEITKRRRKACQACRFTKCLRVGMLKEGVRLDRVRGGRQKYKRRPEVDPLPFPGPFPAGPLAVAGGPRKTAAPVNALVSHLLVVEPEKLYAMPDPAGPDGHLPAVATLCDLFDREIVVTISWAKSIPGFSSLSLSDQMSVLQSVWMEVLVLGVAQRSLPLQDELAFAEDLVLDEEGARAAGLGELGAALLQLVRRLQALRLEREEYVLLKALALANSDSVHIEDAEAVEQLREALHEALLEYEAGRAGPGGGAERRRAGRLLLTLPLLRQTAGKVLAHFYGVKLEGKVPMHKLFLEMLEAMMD

CCCC(=O)c1ccccc1
not listed: [17] | [18] | [19] | [20]
inactive: all other assays above

COc1ccccc1N=Nc1c(S(=O)(=O)O)cc2cc(S(=O)(=O)O)cc(NC(C)=O)c2c1O
not listed: [9] | [12] | [16] | [18] | [19] | [20]
inactive: all other assays above

Nc1ccc(N)c2c1C(=O)c1ccccc1C2=O
active: [3] 6.59 µM | [6] 2.57 µM
not listed: [9] | [11] | [12] | [13] | [20]
inactive: all other assays above

CSCCC=O
not listed: [7] | [10] | [12] | [14] | [16] | [17] | [19] | [20]
inactive: all other assays above

CC(C)(CO)[C@@H](O)C(=O)NCCC(=O)O
not listed: [5] | [7] | [9] | [10] | [11] | [18] | [19]
inactive: all other assays above

CCN(CCN)c1cccc(C)c1
active: [3] 72.4 µM
not listed: [5] | [7] | [8] | [10] | [12] | [18]
inactive: all other assays above

C=Cc1ccc(C)cc1
not listed: [5] | [9] | [11] | [13] | [17] | [18] | [19] | [20]
inactive: all other assays above

c1ccc2cc(Nc3ccc(Nc4ccc5ccccc5c4)cc3)ccc2c1
not listed: [12] | [14] | [18] | [19] | [20]
inactive: all other assays above

CCCCCCCC(=O)OCCCCCC
not listed: [8] | [9] | [10] | [12] | [18] | [20]
inactive: all other assays above

CC(C)OCCO
inactive: [1] | [2] | [3] | [4] | [6] | [13] | [17] | [15] | [16]

— PubChem BioAssay (EPA / NIEHS)
